Assays:
[1] = test system: U-2932; test: growth inhibition by drug alone (1 - RLU/untreated control) (fraction); higher = stronger inhibition; conditions: 177Lu-lilotomab satetraxetan 0 ug/ml
Procedure, shortened: (§1)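 A radiolabelled anti-CD37 antibody conjugate (~600 MBq/mg) was applied for 18 h at 0.5 µg/ml to RIVA and 1 µg/ml to U-2932 cells, with untreated cells run alongside. All cells were washed and seeded at 3,000 cells/well onto library-printed plates at 10/100 nM (RIVA) or 10/1,000 nM (U-2932). Growth inhibition was based on RealTime-Glo luminescence compared with untreated no-drug wells. Daily reads began on day 3 after 1 h at 37°C, with each value being 1 − RLU/mean of the 48 such wells on that plate.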

[2] = test system: RIVA; test: as above; conditions: 177Lu-lilotomab satetraxetan 0 ug/ml
Procedure, shortened: as §1

[3] = test system: U-2932; test: growth inhibition by drug plus 177Lu-lilotomab satetraxetan (1 - RLU/untreated control) (fraction); higher = stronger inhibition; conditions: 177Lu-lilotomab satetraxetan 1 ug/ml
Procedure, shortened: as §1

[4] = test system: RIVA; test: as above; conditions: 177Lu-lilotomab satetraxetan 0.5 ug/ml
Procedure, shortened: as §1

Compound | growth inhibition by drug alone ([1]; 10 nM, time (day): 3) | growth inhibition by drug alone ([1]; 10 nM, time (day): 4) | growth inhibition by drug alone ([1]; 10 nM, time (day): 5) | growth inhibition by drug alone ([1]; 10 nM, time (day): 6) | growth inhibition by drug alone ([1]; 1000 nM, time (day): 3) | growth inhibition by drug alone ([1]; 1000 nM, time (day): 4) | growth inhibition by drug alone ([1]; 1000 nM, time (day): 5) | growth inhibition by drug alone ([1]; 1000 nM, time (day): 6) | growth inhibition by drug alone ([2]; 10 nM, time (day): 3) | growth inhibition by drug alone ([2]; 10 nM, time (day): 4) | growth inhibition by drug alone ([2]; 10 nM, time (day): 5) | growth inhibition by drug alone ([2]; 10 nM, time (day): 6) | growth inhibition by drug alone ([2]; 100 nM, time (day): 3) | growth inhibition by drug alone ([2]; 100 nM, time (day): 4) | growth inhibition by drug alone ([2]; 100 nM, time (day): 5) | growth inhibition by drug alone ([2]; 100 nM, time (day): 6) | growth inhibition by drug plus 177Lu-lilotomab satetraxetan ([3]; 10 nM, time (day): 3) | growth inhibition by drug plus 177Lu-lilotomab satetraxetan ([3]; 10 nM, time (day): 4) | growth inhibition by drug plus 177Lu-lilotomab satetraxetan ([3]; 10 nM, time (day): 5) | growth inhibition by drug plus 177Lu-lilotomab satetraxetan ([3]; 10 nM, time (day): 6) | growth inhibition by drug plus 177Lu-lilotomab satetraxetan ([3]; 1000 nM, time (day): 3) | growth inhibition by drug plus 177Lu-lilotomab satetraxetan ([3]; 1000 nM, time (day): 4) | growth inhibition by drug plus 177Lu-lilotomab satetraxetan ([3]; 1000 nM, time (day): 5) | growth inhibition by drug plus 177Lu-lilotomab satetraxetan ([3]; 1000 nM, time (day): 6) | growth inhibition by drug plus 177Lu-lilotomab satetraxetan ([4]; 10 nM, time (day): 3) | growth inhibition by drug plus 177Lu-lilotomab satetraxetan ([4]; 10 nM, time (day): 4) | growth inhibition by drug plus 177Lu-lilotomab satetraxetan ([4]; 10 nM, time (day): 5) | growth inhibition by drug plus 177Lu-lilotomab satetraxetan ([4]; 10 nM, time (day): 6) | growth inhibition by drug plus 177Lu-lilotomab satetraxetan ([4]; 100 nM, time (day): 3) | growth inhibition by drug plus 177Lu-lilotomab satetraxetan ([4]; 100 nM, time (day): 4) | growth inhibition by drug plus 177Lu-lilotomab satetraxetan ([4]; 100 nM, time (day): 5) | growth inhibition by drug plus 177Lu-lilotomab satetraxetan ([4]; 100 nM, time (day): 6)
CC[C@@H]1/C=C(\C)C[C@H](C)C[C@H](OC)[C@H]2O[C@@](O)(C(=O)C(=O)N3CCCC[C@H]3C(=O)O[C@H](/C(C)=C/[C@@H]3CC[C@H](Cl)[C@H](OC)C3)[C@H](C)[C@@H](O)CC1=O)[C@H](C)C[C@@H]2OC [Pimecrolimus] | 0.214 | 0.249 | 0.272 | 0.287 | 0.139 | 0.29 | 0.361 | 0.431 | 0.339 | 0.267 | 0.276 | 0.279 | 0.691 | 0.549 | 0.534 | 0.477 | 0.198 | 0.242 | 0.304 | 0.352 | 0.12 | 0.321 | 0.373 | 0.447 | 0.545 | 0.621 | 0.662 | 0.701 | 0.634 | 0.675 | 0.716 | 0.743
C[C@]12CC[C@@H]3c4ccc(O)cc4C[C@@H](CCCCCCCCC[S+]([O-])CCCC(F)(F)C(F)(F)F)[C@H]3[C@@H]1CC[C@@H]2O (some centres undefined) | 0.0173 | -0.00253 | -0.129 | -0.212 | -0.176 | -0.0393 | -0.0718 | -0.153 | -0.00571 | -0.0298 | -0.0782 | -0.352 | -0.0427 | -0.0179 | -0.055 | -0.154 | -0.00503 | 0.0303 | 0.0351 | 0.137 | -0.274 | -0.0121 | 0.0312 | 0.0757 | 0.418 | 0.515 | 0.523 | 0.531 | 0.466 | 0.525 | 0.532 | 0.5
CC1=C(/C=C/C(C)=C/C=C/C(C)=C/C(=O)Nc2ccc(O)cc2)C(C)(C)CCC1 [Fenretinide] | 0.0635 | 0.0202 | -0.0163 | -0.136 | 0.757 | 0.403 | 0.216 | 0.00716 | -0.0432 | -0.0451 | -0.13 | -0.456 | -0.388 | -0.302 | -0.337 | -0.461 | 0.0221 | 0.0894 | 0.138 | 0.148 | 0.704 | 0.374 | 0.313 | 0.295 | 0.515 | 0.573 | 0.583 | 0.583 | 0.435 | 0.504 | 0.521 | 0.541
CC(C)C[C@H](NC(=O)CNC(=O)c1cc(Cl)ccc1Cl)B(O)O | -0.0591 | -0.0376 | 0.0132 | 0.111 | 0.983 | 0.984 | 0.984 | 0.985 | -0.217 | -0.196 | -0.201 | -0.298 | 0.177 | 0.166 | 0.0904 | -0.0331 | -0.0412 | -0.00704 | 0.027 | 0.197 | 0.984 | 0.985 | 0.985 | 0.987 | 0.38 | 0.491 | 0.522 | 0.525 | 0.656 | 0.686 | 0.668 | 0.59
Nc1nc(N)c(N=O)c(OCC2CCCCC2)n1 | -0.102 | -0.0718 | -0.059 | 0.0483 | -0.102 | -0.0762 | -0.0902 | -0.132 | -0.226 | -0.243 | -0.283 | -0.504 | -0.331 | -0.36 | -0.322 | -0.473 | -0.0542 | -0.0355 | -0.000656 | 0.134 | -0.0976 | -0.0168 | 0.00555 | 0.0733 | 0.229 | 0.419 | 0.456 | 0.476 | 0.322 | 0.426 | 0.43 | 0.399
CC(C)C[C@@H](C(=O)N[C@H](C(=O)OC1CCCC1)c1ccccc1)[C@H](O)C(=O)NO [Tosedostat (CHR2797)] | 0.0666 | 0.0228 | -0.0512 | -0.123 | -0.142 | -0.112 | -0.102 | -0.0781 | 0.0304 | 0.0133 | 0.000967 | -0.0544 | -0.208 | -0.212 | -0.221 | -0.3 | 0.00927 | 0.0682 | 0.108 | 0.162 | -0.0889 | -0.0223 | 0.0204 | 0.176 | 0.571 | 0.596 | 0.613 | 0.62 | 0.559 | 0.591 | 0.602 | 0.604
CNC(=O)c1cc(Oc2ccc(NC(=O)Nc3cc(C(C)(C)C)nn3-c3ccc4ncccc4c3)c(F)c2)ccn1 [DCC-2036 (Rebastinib)] | 0.0874 | 0.0635 | 0.096 | -0.234 | 0.0869 | 0.114 | 0.104 | 0.0187 | -0.0575 | 0.00723 | -0.0883 | -0.395 | -0.428 | -0.203 | -0.231 | -0.405 | 0.0343 | 0.0699 | 0.117 | 0.132 | 0.0878 | 0.127 | 0.208 | 0.293 | 0.44 | 0.57 | 0.586 | 0.613 | 0.486 | 0.607 | 0.626 | 0.633
